# Screens (PubChem)
# This is a sample that favours compounds with a hit; in the whole collection about 12% have one here.
# JMJD2A Tudor: inhibitors of human JMJD2A Tudor domain. O75164. AlphaScreen JMJD2A-Tudor / H3K4me3 peptide binding. Potency, µM (highest dose often 114 µM), inactives show at the top dose activity change, negative = inhibition, most hits filed as inhibitors. actives 4.4% (n = 390,000). AID 504339; further: on the % scale 0 is the no-effect control and ±100 the full control effect; nearly all actives have a fitted effect of over 50% in size
# BAZ2B block: BAZ2B (human) inhibition | Q9UIF8 | AlphaScreen BAZ2B-H3K14Ac peptide displacement | Potency, µM (series often up to 114 µM), for inactives: at the highest dose activity change, negative = inhibition, actives largely listed as inhibitors | actives 4.4% (n = 360,000); further: on the % scale 0 is the no-effect control and ±100 the full control effect; nearly all actives have a fitted effect of over 60% in size
#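 AlphaScreen displacement of biotin-H3(5-23)K14Ac peptide (50 nM final) from BAZ2B (50 nM final) in PBS pH 7.4, 0.01% Tween-20; complex preformed 30 min RT, then compounds (top 110 uM) 30 min RT, beads 20 min dark.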
# Sfp inh: blocks B. subtilis Sfp PPTase activity. Biochemical Sfp PPTase activity, qHTS. AID 1490. Potency, µM, for the others: largest response in the series, negative = inhibition, most hits filed as inhibitors. actives 3.5% (n = 310,000);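 further: the enzyme is Sfp with the accession as filed and its product quenches rhodamine fluorescence; 0% = enzyme reaction without inhibitor and -100% = no enzyme wells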
#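 Buffer: 50 mM Hepes-Na pH 7.6, 10 mM MgCl2, 0.01% Nonidet P-40, 0.01% BSA. Enzyme 15 nM, pre-exposed to compound 15 min; substrates then added and fluorescence change tracked over 30 min.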
# HP1b binding inh: blocks HP1-beta chromodomain binding to methylated histone tails; AlphaScreen HP1-beta / biotin-H3K9me3 peptide binding; Potency, µM (highest dose often 114 µM), without a hit: at the top dose activity change, negative = inhibition, actives largely listed as inhibitors; actives 0.56% (n = 390,000); AID 540317; further: nearly all actives have a fitted effect of over 70% in size
# Target sequence (P83916 whole entry, looked up): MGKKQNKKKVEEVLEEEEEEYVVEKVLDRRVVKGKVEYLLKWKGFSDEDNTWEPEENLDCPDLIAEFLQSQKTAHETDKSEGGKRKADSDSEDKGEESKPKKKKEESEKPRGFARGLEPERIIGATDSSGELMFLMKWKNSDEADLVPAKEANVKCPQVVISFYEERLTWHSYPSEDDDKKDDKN
#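 AlphaScreen: HP1-beta (50 nM) preformed 30 min with biotin-H3(1-18)K9me3 peptide (50 nM) in PBS pH 7.4, 0.01% Tween-20. Compound added for 30 min at RT, then streptavidin donor/nickel chelate acceptor beads (10 ug/mL) for 30 min.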
# G9a inh: inhibitors of human histone lysine methyltransferase G9a | G9a H3K9 monomethylation, AlphaScreen, 2 h | Potency, µM (highest dose often 102 µM), for inactives: at the top dose activity, negative = inhibition, usual class: inhibitors | Q96KQ7 | actives 8.8% (n = 350,000); further: on the % scale 0 is the no-effect control and ±100 the full control effect; nearly all actives have a fitted effect of over 75% in size
# Target sequence (Q96KQ7 913-1193 limits assumed): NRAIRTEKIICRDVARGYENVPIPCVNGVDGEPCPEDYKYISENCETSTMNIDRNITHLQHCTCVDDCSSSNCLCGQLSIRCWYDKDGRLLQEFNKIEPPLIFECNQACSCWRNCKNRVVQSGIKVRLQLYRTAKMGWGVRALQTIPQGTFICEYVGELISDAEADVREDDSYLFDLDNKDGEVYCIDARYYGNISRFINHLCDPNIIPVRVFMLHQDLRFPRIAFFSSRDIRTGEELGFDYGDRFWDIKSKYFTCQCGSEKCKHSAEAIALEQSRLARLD
#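 AlphaScreen read-out: biotin-H3K9 peptide (500 nM) methylation by 20 nM enzyme with 20 uM SAM, 2 h at room temperature after 15 min compound preincubation; anti-monomethyl H3K9 antibody plus donor/acceptor beads, 10 min dark.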
# The depositor's hits bear a star; ? = inconclusive; . = no result given; [ ] = remark or other dose. The call rests on the fitted dose curve; in most records, active means well fitted curve in the direction sought with a large enough effect; inconclusive means small, poorly fitted or top-dose-only effect, or another doubt; inactive means no such curve, though single readings can be large; an effect the other way counts as inactive or inconclusive. Potency means the concentration at half of the fitted maximal effect.
SMILES,JMJD2A Tudor,BAZ2B block,Sfp inh,HP1b binding inh,G9a inh
O=C1SC(SC(=Nc2ccccc2)Nc2ccccc2)C(=O)N1c1ccccc1 (centres undefined),?,?,-19.5%,?,44.7µM*
COc1ccc(C)cc1Nc1n[n+](C)c(-c2ccc(C(=O)O)cc2)s1,.,-23.1%,19.1%,.,?
Cc1ccccc1S(=O)(=O)/N=C(/c1ccccc1)N1CCOCC1,31.6µM*,-8.2%,2.7%,-9.3%,.
CCOC(=O)c1c(CSc2ccccc2)n(C)c2cc(Br)c(O)c(CN(C)C)c12,?,?,-17.9%,?,39.8µM*
COC(=O)c1ccc(C(NC(=O)OCc2ccccc2)/C(=C/[C@@H](C)C(=O)NCc2ccc(S(C)(=O)=O)cc2)c2cccnc2)cc1 (some centres undefined),.,.,16.9%,.,.
c1ccc(SSc2ccccn2)nc1,3.98µM*,.,.,?,.
CCCCCNC(=O)CCn1c(=O)[nH]c2ccccc2c1=O,-6.7%,-4.8%,.,8.5%,2.5%[59 µM]
N#Cc1nc(Cc2ccccc2)oc1N1CCN(c2ccccc2)CC1,28.2µM*,10µM*,-6.5%,14.1µM*,?
CC1CN(c2c3c(nc4ncnn24)CCCC3)CC(C)O1 (centres undefined),-9.9%,1.8%,9.2%,37.1%,3.16µM*
COc1ccc(OCC(=O)NCc2n[nH]c(=O)c3ccccc23)cc1,-4.1%,4.3%,.,41.6%,8.8%[0.501 µM]
COC(=O)[C@@]1(Cc2ccc(F)cc2)[C@H]2c3cc(C(=O)N4CCCC4)n(Cc4ccccn4)c3C[C@H]2CN1C(=O)c1ccccc1,.,.,-2.0%,.,.
COc1ccc(N=Cc2c(O)ccc3ccccc23)cc1,35.4%,-20.4%,?,81.8%,0.794µM*
COCCn1c(N)c(N(Cc2ccccc2)C(=O)CSCC(=O)Nc2ccc(C)cc2)c(=O)[nH]c1=O,-6.9%,-3.6%,.,34.5%,31.6µM*
Cn1nc(-c2ccc(F)cc2)nc2c(=O)n(C)c(=O)nc1-2,-3.1%[57.1 µM],.,.,13.9%[57 µM],.
Nc1nc(-c2ccco2)nn1C(=O)c1cccnc1,-5.6%,7.4%,-3.4%,63.0%,50.1µM*
O=C(NCc1ccccn1)c1cc2n(n1)C(C(F)(F)F)CC(c1ccco1)N2 (centres undefined),-6.3%,12.9%,12.6µM*,40.0%,?
NCCC[C@@H](CC(=O)N[C@@H]1CCNC[C@H]1C(=O)N[C@H](CC(=O)N[C@@H](CCC(=O)O)CC(=O)O)Cc1c[nH]c2ccccc12)NC(=O)C[C@H](CO)NC(=O)[C@@H]1CCCC[C@H]1N,.,.,13.0%,.,.
O=C1[C@H]2[C@H]3[C@H](O)[C@H](O)C/C(=N/OCc4ccccc4)[C@@H]3CC[C@@H]2C(=O)N1c1cccc(Oc2ccccc2)c1,.,.,9.3%,.,.
CN1CCN(C(c2ccc(C(F)(F)F)cc2)c2cc(Cl)c3cccnc3c2O)CC1 (centres undefined),.,39.8µM*,44.7µM*,.,11.2µM*
Cc1[nH]n(-c2ncc(-c3ccccc3)s2)c(=O)c1C(c1ccc(Br)cc1)C(C#N)C#N (centres undefined),50.1µM*,35.5µM*,56.2µM*,39.8µM*,?
CCc1c2c(nc3cccc(SC)c13)COC2,.,.,-2.8%,.,.
Nc1c2c(nc3ccc(Br)cc13)N(C1CCCCC1)CC2,.,15.8µM*,-28.1%,.,3.55µM*
CCC(=O)N1CCc2cc(S(=O)(=O)NCCC(=O)Nc3ccc(C)cc3C)ccc21,-6.0%,.,.,34.6%,-1.4%[59 µM]
CCc1ccc(NC(=O)C(CC)n2c(=O)c(-c3ccccc3NC(C)=O)nc3ccccc32)cc1 (centres undefined),-9.9%,-23.7%,.,-2.3%,-14.3%[59 µM]
Cc1sc2c(c1C)c(=O)n(Cc1ccccc1)c(=O)n2CC(=O)Nc1cccc(Cl)c1,-2.4%,-4.7%,.,14.6%,-48.4%[59 µM]
SMILES,JMJD2A Tudor,BAZ2B block,Sfp inh,HP1b binding inh,G9a inh
CCCCCCCCCCCC(=O)OCC(O)CO (centres undefined),.,.,0.9%,.,17.9%[59 µM]
CCOC(=O)c1c(C)[nH]c(O)c1C=Nc1ccccc1,?,50.1µM*,?,-16.6%,1.4%
CCOC(=O)c1c(/N=C/C2=C(O)CCCC2=O)sc2c1CCCC2,-7.3%,-1.5%,-25.9%,63.7%,-32.7%[59 µM]
Cc1ccc(-n2c(=O)c3c(c4cc(C)ccc4n3C)n(CC(=O)c3ccc(Cl)cc3)c2=O)cc1,-3.8%,-6.5%,.,30.1%,0.6%[59 µM]
COC(=O)NCC(c1cccnc1)N1CCN(c2ccc(F)cc2)CC1 (centres undefined),-21.7%,-11.7%,.,?,?
Cc1cc(C)n(-c2ccc(Oc3ccccc3)c(S(=O)(=O)O)c2)n1,89.1µM*,-33.8%,-7.5%,3.2%,?
COc1ccccc1CC(=O)N(Cc1ccccc1)c1ccc(C)cc1,10.3%,16.0%,0.3%,69.9%,.
COc1cc(NC(=O)CN2CCN(c3ccccn3)CC2)cc(OC)c1OC,0.0%,4.2%,12.6%,2.2%,44.7µM*
O=C(CSc1nc2ccccc2n1S(=O)(=O)c1ccccc1)N1CCCC1,-2.1%,1.5%,15.7%,24.8%,50.1µM*
CC(=O)c1cccc(NC(=O)C(CC(C)C)NC(=O)C2CCCCC2)c1 (centres undefined),-8.2%,-9.9%,-14.9%,47.1%,12.5%[59 µM]
COC(=O)c1ccc(NC(=O)CSc2cn(CC(=O)N3CCCCCC3)c3ccccc23)cc1,-13.2%,-25.9%,.,28.0%,-22.7%[59 µM]
O=C(NC(=S)Nc1cccc2ncccc12)c1cccs1,-4.4%,-32.1%,44.7µM*,26.1%,50.1µM*
COc1ccc2[nH]c(C(=O)O)c(NS(=O)(=O)c3ccc(C)c(C)c3)c2c1,-19.2%,-32.5%,12.3%,49.5%,44.7µM*
CCN(CC)CCSc1nc2c([nH]1)c(=S)n(C)c(=O)n2C,17.8µM*,.,.,23.9%,.
CCC(Sc1ccc2nnc(-c3cccnc3)n2n1)C(=O)O (centres undefined),-44.8%,-6.1%,10.5%,23.0%,50.1µM*
CN(C)CCCO[C@H]1C([C@H](O)CO)O[C@@H]2OC(C)(C)O[C@@H]21 (some centres undefined),.,.,.,.,15.4%[12.7 µM]
CCc1ccc(Nc2n[n+](-c3ccccc3)c(-c3ccc(C(=O)O)cc3)s2)cc1,79.4µM*,35.5µM*,44.7µM*,-9.2%,31.6µM*
CC(=O)N1CCC2(CC1)CCN(c1ccccn1)CC2,.,.,15.7%,.,-9.2%[12.7 µM]
O=C(CCn1nc(-c2ccc(Cl)cc2)ccc1=O)NCCc1ccccc1,-28.4%,-2.0%,.,-9.1%,-0.4%[59 µM]
Fc1ccc(-c2csc(=S)[nH]2)cc1,22.4µM*,50.1µM*,11.2µM*,-25.0%,?
C=CCN1CCc2cc(O)c(O)cc2C(c2ccccc2)C1 (centres undefined),-24.5%,-5.5%,.,9.8%,10µM*
O=C(/C=C/c1ccc([N+](=O)[O-])cc1)N(c1ccccn1)C1CCCCC1,56.2µM*,.,-0.7%,?,5.62µM*
O=C1CC(Nc2ccc(N3CCOCC3)cc2)C(=O)N1Cc1ccccc1 (centres undefined),?,?,-1.7%,-20.3%,8.91µM*
